This note sets out measurements from PubChem BioAssay AID1650 (Southern Research Specialized Biocontainment Screening …, 2009).

Measured potencies and affinities stand elsewhere. The source made the active and inactive calls. The rule behind the calls is not given here.

The test in a line: mammalian cell viability reduction – secondary assay, cytotoxicity control for West Nile virus antiviral project, dose response (AID 1650). Conditions: Mammalian host cell viability, cytotoxicity counter-screen; series mostly up to 10 µM.
For the compound `CCN1CCN(c2ncc(C(=O)Nc3cc(Cl)c(OC)cc3OC)c3ccccc23)CC1`, the outcome was inactive.
For the compound `CCOC(=O)C(CC)(CC)C(=O)/C=C/c1cccc(Br)c1`, the compound was classed as inactive.
For the compound `O=C(Nc1ccc(F)c(Cl)c1)Nc1ccc(Cl)cn1`, the result was inactive.
As for `CCOC(=O)c1nn(-c2ccccc2)c2nc(-c3ccc(OC)cc3)c(C#N)c(=O)n12`, the call was inactive.
On to `CCCCN(CC)CCCNC(=S)Nc1ccc2nc(N3CCN(CC)CC3)cc(C)c2c1`, for which the call was inactive.
With `COc1ccc(-n2cc(CNCCCn3ccnc3)c(-c3cccc(F)c3)n2)cc1`, the call was inactive.
As for `CCN(CC)S(=O)(=O)c1cc(C(=O)Nc2cc(Cl)ccc2N2CCN(C)CC2)ccc1Cl`, the result was inactive.
The same measure for `CCN(CCCNC(=O)c1cc2c(-c3cccc(OC)c3)nn(C)c2s1)Cc1ccccc1`: “inactive”; for `CN1CCN(Cc2nc3ccccc3c(=O)n2Cc2nc(-c3ccccc3F)cs2)CC1`: “inactive”; for `COc1ccc(Nc2nc3ccccc3nc2C)cc1`: “inactive”.
For `O=[N+]([O-])c1cc(-c2nnc(Nc3ccc(O)cc3)c3ccccc23)ccc1N1CCOCC1`, the result was inactive.
For `Cc1cccc2c1NC(=O)/C2=C\C(=O)c1cccs1`, the compound was classed as inactive.
Consider `COc1ccc(NC(=S)Nc2ccc3nsnc3c2)cc1`, for which the call was inactive.
For `CN(C)CCCN1c2ccc([N+](=O)[O-])cc2CCc2cc([N+](=O)[O-])ccc21`, the compound was classed as inactive.
In the case of `COc1cc(CNC(C)(C)C)cc(Br)c1OCc1cccs1`, the compound was called inactive.
With `Cc1ccc(C)c(N2CCN(CCCNC(=O)Cn3cccc3C(=O)c3ccccc3)CC2)c1`, the compound was classed as inactive.
For the compound `CCOc1c2ccoc2nc2c(OC)c(OC)ccc12`, the outcome was inactive.
Take `CCCCn1c(=N)n(CC(O)COc2ccc(C)cc2)c2ccccc21` (stereo not given): the compound was classed as inactive.
As to `COc1ccc(NC(=O)CSc2nc3c(sc4ccccc43)c(=O)n2CCCN2CCCC2)cc1`, the compound was classed as inactive.
For `CN1CCN(c2ccc(NC(=O)c3ccc(-c4cccc([N+](=O)[O-])c4)o3)cc2)CC1`, the call was inactive.
The same measure for `CC(=O)N[C@@H](C)C(=O)N1CCC(n2nccc2NC(=O)CCCc2ccccc2)CC1`: “inactive”.
The same measure for `CC1CCCN(Cc2c(O)ccc3c(=O)c(-c4nc5ccccc5s4)c(N)oc23)C1` (stereo not given): “inactive”; for `CN(C)CCNC(=O)c1cc2sc3ccccc3c2s1`: “inactive”.
Turning to `CCCN1CCN(C(=S)Nc2ccc3nc(N4CCN(CC)CC4)cc(C)c3c2)CC1`, the outcome was inactive.
The same measure for `O=C(Nc1ccc(-n2ccc(C(F)(F)F)n2)cc1)Nc1cccc(Cl)c1`: “inactive”.
